In the library only some 6% were active in any assay of this set; here they are far more common.
D1 agonist = Allosteric Agonists of the Human D1 Dopamine Receptor: qHTS | activation, % at 2 µM | HEK293 T-REx D1 cells, calcium flux, agonist mode | 1% of 360,000 active | D(1A) dopamine receptor (Homo sapiens), P21728; in the data active means activation above about 30%; further: 0% is about no effect
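Inducible HEK293 T-REx D1 cells, force-coupled to calcium signalling, were plated at 4000 cells/well with tetracycline and held overnight at 30 C. After no-wash calcium dye loading, compound-evoked calcium rise over 180 s flagged agonists.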
D3 antag = qHTS of D3 Dopamine Receptor Antagonist: qHTS; max response, negative = inhibition, %; 2.5% of 360,000 active; AID 652054, 2013; D3R cells, DiscoveRx beta-arrestin luminescence, antagonist mode; stronger effect = lower value; in the data active means max response below about -50%; inconclusive means no clear call, values can overlap the other calls; further: on the % scale 0 is the no-effect control and ±100 the full control effect
Target sequence (P35462 whole entry, looked up): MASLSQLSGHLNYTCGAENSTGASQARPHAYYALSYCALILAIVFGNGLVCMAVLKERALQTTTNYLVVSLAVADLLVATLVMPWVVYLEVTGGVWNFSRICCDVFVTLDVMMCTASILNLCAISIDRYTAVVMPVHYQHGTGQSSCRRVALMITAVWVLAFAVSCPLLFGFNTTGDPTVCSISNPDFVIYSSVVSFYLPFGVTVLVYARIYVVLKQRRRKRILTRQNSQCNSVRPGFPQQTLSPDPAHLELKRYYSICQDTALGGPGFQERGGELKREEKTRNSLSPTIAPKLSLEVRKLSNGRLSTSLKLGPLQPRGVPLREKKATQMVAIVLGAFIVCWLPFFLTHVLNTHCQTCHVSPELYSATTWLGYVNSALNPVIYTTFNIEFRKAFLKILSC
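Cells plated overnight at 1500 cells/well, then exposed to library compounds with dopamine controls for 90 minutes at 37 degrees C. DiscoveRx reagent added for 30–60 minutes at room temperature; luminescence read, quantitative HTS format.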
DRD3 agonist = qHTS of D3 Dopamine Receptor Agonist: qHTS; D(3) dopamine receptor (Homo sapiens), P35462; 0.58% of 410,000 active; D3R DiscoveRx beta-arrestin cells, luminescence, 90 min; max activation, %; AID 652048, 2013; in the data active means max activation above about 30%; further: 0% is about no effect
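Agonist-mode cell screen: cells plated at 1500/well and incubated overnight at 37 °C, then exposed to library compounds for 90 min at 37 °C. Detection reagent was added for 30–60 min at room temperature, and luminescence was read.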
D1 potentiator = Potentiators of Human D1 Dopamine Receptor: qHTS; HEK293 TREx D1 cells, calcium flux, dopamine EC20 potentiation; potentiation, % at 10 µM; 0.036% of 360,000 active; AID 504651, 2011; in the data active means potentiation above about 30%; further: 0% is about no effect
D1 antag = Antagonist of Human D 1 Dopamine Receptor: qHTS | AID 504652, 2011 | 3.2% of 360,000 active | activity change, negative = inhibition, % at 10 µM | HEK293 TREx D1 cells, calcium flux, dopamine EC80; stronger effect = lower value; in the data active means activity change below about -30%; further: on the % scale 0 is the no-effect control and ±100 the full control effect
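After overnight tetracycline induction at 30 C, force-coupled D1 HEK293 cells took up a no-wash calcium dye at room temperature. Compounds were added and monitored 180 s, and the response to EC80 dopamine was then recorded.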
* marks the source's active call; other numbers are inactive results; ? = inconclusive; · = not tested or not shown.

SMILES | D1 agonist | D3 antag | DRD3 agonist | D1 potentiator | D1 antag
Cc1ccc(Cn2nc(C)c(C=O)c2Cl)cc1 | 2 | 16 | -1 | -5 | -36*
COc1ccccc1CCNC1CCC(C(C)(C)C)CC1 (stereo not drawn) | 89* | -74* | -38 | -8 | -20
O=c1oc2ccccc2c(O)c1C(CC(O)c1ccc(-c2ccc(Br)cc2)cc1)c1ccccc1 (stereo not drawn) | · | · | 8 | · | ·
C[N+]1(C)CCC(OC(=O)C(c2ccccc2)c2ccccc2)CC1 | · | -59* | -87 | · | ·
C[N+]1([O-])[C@@H]2CC[C@H]1CC(OC(=O)C(CO)c1ccccc1)C2 (stereo partly drawn) | · | · | -5 | · | ·
COc1ccc(Cc2nccc3cc(OC)c(OC)cc23)cc1OC | 8 | -19 | 5 | -3 | -32*
CCOC(=O)c1ccc(NC(=O)c2cccn(Cc3ccccc3F)c2=O)cc1 | 12 | · | 10 | 1 | -5
CC1CCC(C(C)C)C(OC(=O)Cn2c(COc3ccccc3)[n+](C)c3ccccc32)C1 (stereo not drawn) | 41* | -19 | -17 | -6 | 22
Cc1cccc(-n2c(CC3C(=O)Nc4ccc(C)cc43)nc3ccccc3c2=O)c1 (stereo not drawn) | 1 | · | 10 | -1 | 8
C[C@H]1CC[C@]2(NC1)O[C@H]1C[C@H]3[C@@H]4CC[C@H]5C[C@@H](O)CC[C@]5(C)[C@H]4CC[C@]3(C)[C@H]1[C@@H]2C | · | · | -20 | · | ·
C=C1[C@@H](C)[C@H]2[C@H](Cc3ccccc3)NC(=O)[C@]23OC(=O)/C=C/[C@H](O)CCC[C@@H](C)C/C=C/[C@H]3[C@@H]1O | 2 | 182 | 78* | -5 | 14
O=C(O)c1ccc2[nH]cc(CCCCN3CC=C(c4ccccc4)CC3)c2c1 | · | · | 73* | · | ·
CC(=O)OC1=CC[C@H]2[C@@H]3CC[C@H]4C[C@H](OC(C)=O)[C@@H](OC(C)=O)C[C@]4(C)[C@H]3CC[C@]12C | 1 | -2 | 2 | -4 | -1
C[C@H]1CCC/C=C/C2C[C@H](O)CC2[C@H](O)/C=C/C(=O)O1 (stereo partly drawn) | 2 | 5 | 24 | -3 | -41*
CCCOC(=O)Cc1ccc(OCC(=O)N(CC)CC)c(OC)c1 | · | · | 6 | · | ·
CCCCCl | · | · | -11 | · | ·
COc1ccc(C(=O)C2CCCN(Cc3ccc(C)s3)C2)c(OC)c1 (stereo not drawn) | -1 | -69* | -16 | -6 | 12
C=C(C)[C@H]1Cc2c(ccc3c2O[C@@H]2COc4cc(OC)c(OC)cc4[C@@H]2C3=O)O1 | · | · | 4 | · | ·
COc1cccc(NC(=O)c2cccn(Cc3ccccc3C)c2=O)c1 | 9 | · | -2 | -5 | -11
Cc1nnc(NC(=O)c2cccn(Cc3ccccc3F)c2=O)s1 | 1 | · | -4 | -2 | 2
CC(C)Cc1nc(N2CCNCC2)c(C#N)c2c1CCC2 | 10 | ? | -18 | 0 | 19
COC1CC2C=C(C)C=CC=CC(=O)NC(c3ccccc3)CC=CCCC(O)CC(=O)C2=C1O (stereo not drawn) | · | -85* | 11 | · | ·
O=C1NC(=O)N(c2ccc3c(c2)OCO3)C(=O)/C1=C/c1ccc(N2CCCC2)o1 | 33* | 5 | -1 | -7 | 4
CCOC(=O)C1(c2ccccc2)CCN(CCC(=O)Nc2cccc(Br)c2)CC1 | 5 | -87* | -27 | -3 | -23
COC(=O)C1=C(c2c(C)noc2C)C[C@@H]2CC[C@H]1N2C(=O)NC(C)C | 0 | 5 | 0 | -1 | 7
SMILES | D1 agonist | D3 antag | DRD3 agonist | D1 potentiator | D1 antag
Nc1ccccc1N=Cc1c(O)n(CCC2=CCCCC2)c(=O)[nH]c1=O | 0 | -87* | -10 | -2 | -10
Cc1ccc(OCC(=O)N2CCN(Cc3ccc(F)cc3)CC2)cc1 | 1 | · | -2 | -3 | -19
Cc1c(O)ccc(C(=O)CN2CC(C)OC(C)C2)c1O (stereo not drawn) | 2 | 5 | -2 | -4 | -40*
COc1ccc(OC)c(CN2CCCC(C(=O)c3sccc3C)C2)c1 (stereo not drawn) | 11 | -82* | -21 | -12 | -11
COc1cc(/C=C2\C(=O)NC(=O)N(c3ccccc3)C2=O)c([N+](=O)[O-])cc1OC | 1 | 9 | -2 | -4 | -56*
O=C(NCCN1CCC2(CC1)C(=O)NCN2c1cccc(F)c1)c1ccc2ccccc2c1 | · | -89* | -11 | · | ·
COc1ccc(CN2CC=C(c3ccc(F)cc3)CC2)cc1Br | 5 | -68* | -24 | -4 | -9
CC(=O)OCC(=O)[C@H]1CC[C@H]2[C@@H]3CC[C@H]4C[C@H](O)CC[C@]4(C)[C@H]3C(=O)C[C@]12C | -1 | -85* | -31 | 1 | 3
Nc1ccc(N)cc1 | · | · | -7 | · | ·
COC(=O)C1=C(c2ccc(F)cc2F)C[C@@H]2CC[C@H]1N2C(=O)NCc1ccco1 | -1 | ? | 41* | 4 | 2
O=C1OC(c2ccc(O)c(S(=O)(=O)O)c2)(c2ccc(O)c(S(=O)(=O)O)c2)c2c(Br)c(Br)c(Br)c(Br)c21 | · | · | 5 | · | ·
CC(C)(C)c1ccc(O)cc1 | · | · | -19 | · | ·
Cc1nnc2n1-c1sc(CCc3ccc(CC(C)C)cc3)cc1C(c1ccccc1Cl)=NC2C (stereo not drawn) | · | · | -4 | · | ·
Cc1ccc(N2C(=O)NC(=O)/C(=C\C=C\c3ccco3)C2=O)cc1C | 7 | -59* | 0 | -4 | 16
CCC1(c2ccccc2)C(=O)NC(=O)NC1=O | · | -116* | -7 | · | ·
COc1ccc(C2NCc3ccc4c(c3-n3cccc32)OCO4)cc1O (stereo not drawn) | 55* | -22 | -13 | -3 | -36*
O=C(CCN1CCOCC1)Nc1ccc(Br)cc1C(=O)c1ccccc1 | 1 | 0 | -5 | -3 | 20
Cc1[nH]c2ccccc2c1C(=O)CN1CC=C(c2ccccc2)CC1 | 7 | ? | 1 | -4 | -23
CN1CCN(c2ccc(N)cc2Cl)CC1 | 6 | -60* | -14 | -16 | -27
Cc1cc(N2CCCC2)ccc1C=C(C#N)C#N | 32* | -5 | 5 | 1 | -33*
COC(=O)C1=C(c2ccc(F)cc2F)C[C@@H]2CC[C@H]1N2C(=O)NCc1ccc2c(c1)OCO2 | -1 | -15 | -17 | 3 | -2
CCOc1cc(C)cc2oc(=O)c3c(c12)CCCC3 | 2 | 0 | 13 | 3 | 2
CN1/C(=C\C=C2C(=O)NC(=O)NC2=O)C(C)(C)c2ccccc21 | 107* | 1 | 1 | -1 | 1
O=[N+]([O-])c1cc(I)c(O)c(I)c1 | · | · | 2 | · | ·
C[N+]1(C)C2CC[C@H]1CC(OC(=O)C(CO)c1ccccc1)C2 (stereo partly drawn) | -1 | -67* | -6 | -1 | -3
O=C(CCN1CC=C(c2ccccc2)CC1)NCc1ccccc1 | · | -69* | 10 | · | ·

Screening data: PubChem, National Center for Advancing Translational Sciences (NCATS)
